The text below walks through data of PubChem BioAssay (Tox21).

Molecules are shown by their SMILES. Values joined by “and” are separate entries in the source; they are usually repeats but may differ in a detail not shown here. Equal entries are not always repeated. Records with an inconclusive call do not appear. More than one record can exist for a structure, and the calls need not agree. Active and inactive are the calls of the source. Unless noted, calls follow the shape of the dose curve; as a rule, active = well fitted curve in the direction sought with a large enough effect in the repeat runs; inconclusive = weak or mixed curves; inactive = no such curve, though single readings can be large; an effect the other way counts as inactive or inconclusive.

Assay [1] in a line: qHTS assay to identify small molecule agonists of the progesterone receptor (PR) signaling pathway - cell viability counter screen (AID 1346799; calls by dose curve; also: nearly all actives have a fitted effect of over 45% in size). Put shortly: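 PR-UAS-bla HEK293T cells, 3,000 per well in medium with 2% charcoal-stripped FBS, were preincubated 6 hr at 37C, then exposed to compounds for 16 hr; viability was read as CellTiter-Glo luminescence after 30 min at room temperature.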

Assay [2] can be described thus: qHTS assay to identify small molecule antagonists of the TGF-beta/Smad signaling pathway - cell viability counter screen (AID 1346824). Also: nearly all actives have a fitted effect of over 50% in size. Put shortly: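 SBE-bla HEK 293T cells were plated overnight at 37 C, then given compounds in DMSO plus TGF-beta1 (added as 0.25 ng/mL solution) for 5 hr. After the bla read, CellTiter-Glo was added to the same wells and luminescence read after 30 min at room temperature.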

A short description of assay [3]: qHTS assay to identify small molecule agonists of the TGF-beta/Smad signaling pathway - cell viability counter screen (AID 1346829). Also: top concentration of the series differs between compounds; nearly all actives have a fitted effect of over 45% in size. In short, it runs like this: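 CellTiter-Glo luminescence readout; SBE-bla HEK 293T cells, overnight plating, compound 5 hr at 37 C/5% CO2, then bla substrate 2 hr RT, then CellTiter-Glo 30 min RT.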
For orientation: qHTS replaces the single test concentration by a dilution series.

Assay [4] is described as follows: qHTS assay to identify small molecule agonists of the TGF-beta/Smad signaling pathway (AID 1346859; active = well fitted activation curve with a large enough effect in the signal ratio in the repeat runs, not every such curve was filed as active; the % refers to the signal ratio; also: series mostly up to about 77 µM). In short, it runs like this: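 HEK 293T cells stably carrying a beta-lactamase reporter driven by the Smad binding element were seeded overnight, exposed to DMSO-dissolved compounds for 5 hr at 37 C, 5% CO2, then loaded with FRET substrate for 2 hr at room temperature.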

A short description of assay [5]: Caspase-3/7 induction in HepG2 cells by small molecules, qHTS assay (AID 1346978). Also: nearly all actives have a fitted effect of over 15% in size. In short, it runs like this:
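Wild-type HepG2 cells (2,000/well) were settled 5 h at 37 C, 5% CO2, then exposed to compounds in DMSO for 17 h. Caspase-3/7 activity was read by luminescence 30 min after adding Caspase-Glo 3/7 reagent at room temperature.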

Assay [6] in a line: Caspase-3/7 induction in CHO-K1 cells by small molecules, qHTS cell viability counter screen (AID 1346979). Also: nearly all actives have a fitted effect of over 35% in size. Also: potency is read from the fitted curve at half-maximal effect. In short, it runs like this:
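Wild-type CHO-K1 cells were seeded at 1,500 per well, rested 5hr at 37 C, then exposed to compounds in DMSO. After 16hr, CellTiter-Fluor reagent was added and fluorescence read 1hr later as the viability measure.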

Assay [7] can be described thus: Caspase-3/7 induction in CHO-K1 cells by small molecules, qHTS assay (AID 1346980). Also: nearly all actives have a fitted effect of over 15% in size. In short, it runs like this: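 Wild-type cells were seeded at 1,500 per well and settled 5 hr at 37 C, 5% CO2, then exposed to DMSO-dissolved compounds for 17 hr. Caspase-Glo 3/7 reagent was added, and luminescence was read after 30min at room temperature.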
Assay [8] concerns the target Thyrotropin-releasing hormone receptor (Homo sapiens) (UniProt P34981). Put plainly: qHTS assay to identify small molecule agonists of the thyrotropin-releasing hormone receptor (TRHR) signaling pathway (AID 1346891; calls by dose curve; also: series mostly up to about 58 µM). In short, it runs like this: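 TRHR-expressing HEK293 cells were plated 18 h at 37 °C/5% CO2, loaded with calcium dye 2 h at 37 °C, then given compound in DMSO; fluorescence was read kinetically for 3 min at 1 s intervals.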

Assay [9] is described as follows: Human pregnane X receptor (PXR) small molecule agonists, qHTS cell viability counter screen (AID 1346977). Also: nearly all actives have a fitted effect of over 50% in size. Also: potency is read from the fitted curve at half-maximal effect. Put shortly:
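PXR-Luc HepG2 cells in medium with 5% charcoal-stripped FBS were pre-incubated 5hr, then exposed to compounds for 24hr at 37C. Viability was read in the same wells by CellTiter-Fluor fluorescence, reagent added after 23hr with a 1hr incubation.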

The target in assay [10] is Thyrotropin-releasing hormone receptor (Homo sapiens) (UniProt P34981). Put plainly: qHTS assay to identify small molecule antagonists of the thyrotropin-releasing hormone receptor (TRHR) signaling pathway (AID 1346877; active = well fitted inhibition curve with a large enough effect in the repeat runs, not every such curve was filed as active; also: series mostly up to about 51 µM). Put shortly:
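Kinetic fluorescence (3 min, 1 s resolution) following stimulation with TRH at 1 nM final; HEK293 cells bearing human TRHR; 5 min compound preincubation at RT; concentration-response over 15 points, triplicates.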

Chain of Thyrotropin-releasing hormone receptor (Homo sapiens) (P34981 whole entry, looked up): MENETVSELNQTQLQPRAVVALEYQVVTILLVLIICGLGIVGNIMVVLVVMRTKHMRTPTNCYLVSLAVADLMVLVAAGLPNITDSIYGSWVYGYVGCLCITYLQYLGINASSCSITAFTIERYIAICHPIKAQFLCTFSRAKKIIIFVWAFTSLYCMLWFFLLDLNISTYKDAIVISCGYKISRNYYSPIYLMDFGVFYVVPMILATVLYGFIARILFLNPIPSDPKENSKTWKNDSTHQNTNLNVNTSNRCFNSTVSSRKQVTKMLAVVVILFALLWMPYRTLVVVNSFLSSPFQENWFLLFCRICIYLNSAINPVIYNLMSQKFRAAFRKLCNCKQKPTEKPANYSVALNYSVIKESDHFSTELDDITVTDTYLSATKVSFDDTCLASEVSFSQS

For the compound `CCOP(=S)(OCC)Oc1cnc2ccccc2n1`, the Potency result in assay [1], in assay [2], in [4] and in assay [6] was “inactive” each time. In addition, the call in [3], in assay [5] and in assay [7] was inactive.
As for `CCCC1COC(Cn2cncn2)(c2ccc(Cl)cc2Cl)O1` (stereo not given), the call in assay [3], in assay [5] and in assay [7] was inactive. Besides, the Potency result in assay [4] and in [8] was “inactive” throughout. Besides, the Potency in assay [6] was 62.3 µM (active) and 68.6 µM (active).
As to `COc1ccc2c3c1O[C@H]1[C@@H](O)C=C[C@H]4[C@@H](C2)N(C)CC[C@@]341`, the Potency entry in [1], in [2] and in [4] was “inactive” throughout. The call in assay [3], in assay [5] and in assay [7] was inactive. In addition, the Potency is 67.5 µM (active) and inactive in assay [9]; 60.1 µM (active) and inactive in assay [6].
Take `CC(Oc1ccc(Cl)cc1Cl)C(=O)O` (stereo not given): the Potency result in assay [1], in assay [2], in [4] and in [6] was “inactive” throughout. For the same compound, the result in assay [3], in assay [5] and in assay [7] was inactive.
For the compound `Cc1ccc(N)cc1Cl`, the Potency result in assay [1], in [2], in assay [4], in assay [9] and in [6] was “inactive” throughout. The compound was classed as inactive in assay [3], in assay [5] and in assay [7].
Take `C=C(C)CCl`: the Potency result in [1], in [2], in assay [4], in [9] and in [6] was “inactive” each time. Besides, the compound was classed as inactive in assay [3], in assay [5] and in assay [7].
Turning to `C1CN2CCN1CC2`, the Potency result in assay [1], in assay [2], in assay [4], in assay [9] and in assay [6] was “inactive” throughout. The compound was called inactive in assay [3], in [5] and in assay [7].
Turning to `CC(C)NC(=O)N1CC(=O)N(c2cc(Cl)cc(Cl)c2)C1=O`, the Potency result in [1], in [2] and in assay [4] was “inactive” each time. The result in [3], in assay [5] and in assay [7] was inactive. Moreover, the Potency in assay [9] was 50.1 µM (active) and inactive; in [6], 19.3 µM (active) and inactive.
For the compound `Cc1cccc([N+](=O)[O-])c1`, the Potency entry in [1], in assay [2], in [4] and in assay [6] was “inactive” throughout. In addition, the outcome in assay [3], in assay [5] and in assay [7] was inactive.
As for `C=CCO`, the Potency entry in assay [1], in assay [2], in assay [4] and in [6] was “inactive” each time. The compound was called inactive in assay [3], in assay [5] and in [7].
Consider `CCOP(=S)(OCC)SCCSCC`, for which the Potency result in assay [1], in assay [4], in assay [8] and in [6] was “inactive” each time. Moreover, the outcome in assay [3], in assay [5] and in assay [7] was inactive.
`COC(=O)c1ccccc1C(=O)OC`: the Potency entry in [1], in assay [2], in assay [4] and in [6] was “inactive” throughout. Also, the call in assay [3], in assay [5] and in [7] was inactive.
For `Cc1[nH]c(=O)n(C(C)(C)C)c(=O)c1Cl`, the Potency entry in assay [1], in assay [2], in assay [4], in [9] and in assay [6] was “inactive” each time. Besides, the outcome in assay [3], in assay [5] and in assay [7] was inactive.
As to `CN(C)[C@@H]1C(=O)C(C(N)=O)=C(O)[C@@]2(O)C(=O)C3=C(O)c4c(O)cccc4[C@@](C)(O)[C@H]3C[C@@H]12`, the Potency result in assay [1], in assay [2], in assay [4], in assay [9] and in assay [6] was “inactive” each time. Moreover, the outcome in assay [3], in [5] and in assay [7] was inactive.
`O=C(NC(=O)c1c(F)cccc1F)Nc1cc(Cl)c(OC(F)(F)C(F)C(F)(F)F)cc1Cl` (stereo not given): the Potency entry in assay [2], in [4], in assay [8], in [9] and in assay [6] was “inactive” throughout. Also, the call in assay [3], in [5] and in assay [7] was inactive.
With `O=NN1CCCC1`, the Potency entry in assay [1], in assay [2], in assay [4], in assay [9] and in [6] was “inactive” throughout. The outcome in assay [3], in [5] and in assay [7] was inactive.
Turning to `CC(C)(C)C(O)(CCc1ccc(Cl)cc1)Cn1cncn1` (stereo not given), the Potency entry in assay [2], in assay [4] and in assay [9] was “inactive” in each case. For the same compound, the compound was called inactive in [3], in assay [10], in [5] and in [7].
Turning to `CC1OC(C)OC(C)O1` (stereo not given), the Potency result in assay [1], in assay [2], in assay [4] and in assay [6] was “inactive” each time. The result in assay [3], in [5] and in assay [7] was inactive.
For `Nc1c(Cl)c(Cl)nc(C(=O)O)c1Cl`, the Potency entry in assay [1], in assay [2] and in [6] was “inactive” each time. In addition, the compound was called inactive in assay [3], in [10], in assay [5] and in assay [7].
Regarding `O=C(O)c1ccccn1`, the Potency entry in assay [1], in assay [2], in [4], in [9] and in assay [6] was “inactive” each time. For the same compound, the result in assay [3], in [5] and in [7] was inactive.
As for `[N-]=[N+]=[N-]`, the Potency entry in assay [1], in assay [2], in assay [4] and in [6] was “inactive” each time. Moreover, the outcome in assay [3], in assay [5] and in assay [7] was inactive.
For `C1CC2OC2CC1C1CO1` (stereo not given), the Potency result in [1], in assay [2], in [4] and in assay [6] was “inactive” in each case. Also, the compound was called inactive in [3], in assay [5] and in assay [7].
On to `CC(C)N1C(=O)c2ccccc2NS1(=O)=O`, for which the Potency result in assay [1], in [2], in assay [4], in assay [9] and in assay [6] was “inactive” in each case. Moreover, the call in [3], in [5] and in [7] was inactive.
`COCCl`: the Potency entry in assay [1], in assay [2] and in assay [4] was “inactive” each time. The result in assay [3], in [5] and in assay [7] was inactive. Further, the Potency in [9] was 39.8 µM (active) and inactive; in [6], 20.1 µM (active) and inactive.
Regarding `CC(C)(C)OOC(=O)c1ccccc1`, the Potency entry in assay [1], in assay [2], in assay [4], in assay [9] and in assay [6] was “inactive” each time. The result in assay [3], in assay [5] and in assay [7] was inactive.
With `Nc1ccc(Oc2ccc(N)cc2)cc1`, the Potency result in assay [1], in [2], in [4], in assay [9] and in [6] was “inactive” throughout. Moreover, the outcome in [3], in assay [5] and in assay [7] was inactive.
Turning to `Cc1cc(-c2cc(C)c(N)c(C)c2)cc(C)c1N`, the Potency entry in assay [1], in assay [2], in assay [4] and in assay [6] was “inactive” each time. For the same compound, the compound was called inactive in assay [3], in assay [5] and in assay [7].
On to `CC1C=[C-]C=C1.[C-]#[O+].[C-]#[O+].[C-]#[O+].[Mn]`, for which the Potency result in assay [1], in assay [2], in [4], in assay [9] and in assay [6] was “inactive” in each case. Besides, the outcome in assay [3], in [5] and in [7] was inactive.
`CCCCCCCCCCCC#N`: the Potency entry in assay [1], in assay [2], in assay [4] and in assay [6] was “inactive” in each case. The compound was classed as inactive in assay [3], in assay [5] and in assay [7].
As for `OCCN(CCO)CCO`, the Potency result in assay [1], in [2], in [4], in assay [9] and in assay [6] was “inactive” in each case. Besides, the call in assay [3], in assay [5] and in assay [7] was inactive.
